The nature of assay [1]: HepG2 liver cancer cell viability effects, profiling panel, resazurin fluorescence, 24 h, PK04 Diversity Set (AID 1172). Particulars: higher = more signal.
Assay [2] is described as follows: basal S. cerevisiae growth modulation, no modifier, primary screen, OD600, strain BY4716, 24 h, basal condition (AID 1173). Particulars: OD600, 24 h, higher = more signal, called active from +8 up or from −8 down.
Assay [3] is described as follows: MM1S myeloma cell viability, profiling panel, resazurin fluorescence, basal, 24 h, PK04 Diversity Set (AID 1174).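 Note: MM1S multiple myeloma cell line.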 Particulars: higher = more signal, called active from +8 up or from −8 down. In general terms: Resazurin is reduced to fluorescent resorufin, in cell work by metabolically active cells.
The target in assay [4] is Dihydroorotate dehydrogenase (quinone), mitochondrial (Plasmodium falciparum (isolate 3D7)) (UniProt Q08210). The assay can be described thus: PfDHODH enzyme inhibitors, primary screen, biochemical, C-terminal His tag, absorbance 600 nm (AID 1175).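 Note: recombinant parasite enzyme with a five histidine tag at its C terminus.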 To be noted: DCIP absorbance 600 nm, higher = more signal, called active from +8 up or from −8 down.
The nature of assay [5]: P. aeruginosa biofilm formation inhibitors, primary screen, strain PAO1, LB-PBS medium, absorbance 600 nm (AID 1176). Particulars: P. aeruginosa PAO1 growth/biofilm, A600, 12 h; higher = more signal.
The nature of assay [6]: S. cerevisiae RM11-1a growth modifiers, primary screen, strain RM11-1a, OD600, basal, 24 h (AID 1177).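 Note: cultures grown under basal conditions with no added stressor.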 Particulars: OD600, 24 h, higher = more signal, called active from +8 up or from −8 down.
The nature of assay [7]: E. coli acrAB mutant growth effects, primary screen, E. coli filamentation inducers, strain DRC39, OD650, 24 h (AID 1178).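 Note: growth measured as culture turbidity by optical density at 650 nm.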 Particulars: higher = more signal, called active from +8 up or from −8 down.
Assay [8] in a line: E. coli acrAB mutant growth effects, primary screen, E. coli filamentation inducers, strain DRC39, OD650, 48 h (AID 1179).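 Note: screen aims at cell division blockers that make cells filament.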 Particulars: E. coli DRC39 delta-acrAB growth, higher = more signal, called active from +8 up or from −8 down.
Assay [9] is described as follows: RPMI8226 myeloma cell viability, profiling panel, resazurin fluorescence, basal, 24 h, PK04 Diversity Set (AID 1180).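 Note: RPMI8826 multiple myeloma cell line at 5000 cells per well.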 To be noted: higher = more signal.
The target in assay [10] is E3 ubiquitin-protein ligase XIAP (Homo sapiens) (UniProt P98170). The experiment in a line: XIAP binders, primary screen, biophysical, small-molecule microarray, fluorescence 635 nm (AID 1181).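 Note: score merges 667 nm emission and signal to noise over triplicate slides.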 Particulars: small-molecule microarray binding, higher = more signal.
The subject of assay [11] is XIP peptide (Xip251-270) binding. The experiment in a line: small-molecule binders of XIP peptide, primary screen, biochemical, small-molecule microarray, fluorescence 635/667 nm, 0.1 µg/mL protein (AID 1182). Particulars: fluorescent protein binding, 635 nm, higher = more signal, called active from +8 up or from −8 down.
A further assay relates to XIP peptide (Xip251-270). The experiment in a line: small-molecule binders of XIP peptide, primary screen, biochemical, small-molecule microarray, fluorescence 635/667 nm, 0.5 µg/mL protein (AID 1183). Particulars: small-molecule microarray binding, fluorescence 635 nm; higher = more signal.
Assay [12] in a line: Plasmodium falciparum growth inhibition, primary screen, strain 3D7, DAPI fluorescence, 100 nL (AID 1184).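 Note: parasites grown inside human red blood cells in medium with human serum.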 Particulars: P. falciparum 3D7 growth, 3 d, higher = more signal.
The target in assay [13] is Homeobox protein Hox-A13 (Mus musculus) (UniProt Q62424). The experiment in a line: inhibitors of HoxA13-DNA binding, primary screen, biochemical, fluorescence polarization, labeled oligonucleotide (AID 1185). To be noted: 15 min, higher = more signal, called active from +8 up or from −8 down. On the technique in general: In fluorescence polarisation assays a small probe gives low polarisation when free and higher when bound to something large.

Assay [14] is described as follows: inhibitors of hydroxyurea-induced Chk1 phosphorylation, primary screen, imaging, HeLa, phospho-Chk1 antibody, percent positive cells (AID 1186). To be noted: hydroxyurea-induced phospho-Chk1 immunofluorescence imaging, higher = more signal.
Assay [15] is described as follows: inhibitors of hydroxyurea-induced Chk1 phosphorylation, primary screen, imaging, HeLa, phospho-Chk1 nuclear intensity (AID 1187). To be noted: hydroxyurea-induced phospho-Chk1 immunofluorescence imaging, higher = more signal.

The structures appear in SMILES notation. The source made the active and inactive calls. Unless noted, the rule behind the calls is not given here.

Sequence of E3 ubiquitin-protein ligase XIAP (Homo sapiens) (P98170 whole entry, looked up): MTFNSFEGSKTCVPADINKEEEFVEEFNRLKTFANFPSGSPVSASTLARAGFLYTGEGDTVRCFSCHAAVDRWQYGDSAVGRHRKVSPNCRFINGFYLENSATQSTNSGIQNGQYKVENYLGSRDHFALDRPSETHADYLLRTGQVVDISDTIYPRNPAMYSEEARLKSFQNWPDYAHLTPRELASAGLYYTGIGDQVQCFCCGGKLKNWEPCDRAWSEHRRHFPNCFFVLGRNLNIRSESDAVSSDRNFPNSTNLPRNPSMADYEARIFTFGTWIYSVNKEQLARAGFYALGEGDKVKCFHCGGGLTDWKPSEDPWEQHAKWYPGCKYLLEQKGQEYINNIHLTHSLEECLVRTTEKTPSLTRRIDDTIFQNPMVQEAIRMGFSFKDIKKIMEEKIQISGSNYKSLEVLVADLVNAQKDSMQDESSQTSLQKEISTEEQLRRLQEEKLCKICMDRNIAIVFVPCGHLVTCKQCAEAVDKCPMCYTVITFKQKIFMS
Sequence of Dihydroorotate dehydrogenase (quinone), mitochondrial (Plasmodium falciparum (isolate 3D7)) (Q08210 whole entry, looked up): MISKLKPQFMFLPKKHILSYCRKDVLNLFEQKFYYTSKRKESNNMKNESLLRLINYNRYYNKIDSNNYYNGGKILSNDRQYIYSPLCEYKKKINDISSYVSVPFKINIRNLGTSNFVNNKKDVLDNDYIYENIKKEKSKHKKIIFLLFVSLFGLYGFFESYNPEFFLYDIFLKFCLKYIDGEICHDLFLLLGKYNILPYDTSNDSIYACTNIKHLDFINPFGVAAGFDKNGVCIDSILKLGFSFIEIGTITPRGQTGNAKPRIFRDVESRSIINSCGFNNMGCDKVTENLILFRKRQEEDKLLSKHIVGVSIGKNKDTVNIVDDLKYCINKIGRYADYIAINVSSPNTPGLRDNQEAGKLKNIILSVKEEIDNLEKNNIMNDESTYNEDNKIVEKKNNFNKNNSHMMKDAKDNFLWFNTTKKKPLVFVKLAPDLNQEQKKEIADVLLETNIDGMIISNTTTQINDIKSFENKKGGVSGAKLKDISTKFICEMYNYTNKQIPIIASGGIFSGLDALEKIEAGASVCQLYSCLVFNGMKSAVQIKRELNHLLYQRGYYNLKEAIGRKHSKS
Sequence of Homeobox protein Hox-A13 (Mus musculus) (Q62424 whole entry, looked up): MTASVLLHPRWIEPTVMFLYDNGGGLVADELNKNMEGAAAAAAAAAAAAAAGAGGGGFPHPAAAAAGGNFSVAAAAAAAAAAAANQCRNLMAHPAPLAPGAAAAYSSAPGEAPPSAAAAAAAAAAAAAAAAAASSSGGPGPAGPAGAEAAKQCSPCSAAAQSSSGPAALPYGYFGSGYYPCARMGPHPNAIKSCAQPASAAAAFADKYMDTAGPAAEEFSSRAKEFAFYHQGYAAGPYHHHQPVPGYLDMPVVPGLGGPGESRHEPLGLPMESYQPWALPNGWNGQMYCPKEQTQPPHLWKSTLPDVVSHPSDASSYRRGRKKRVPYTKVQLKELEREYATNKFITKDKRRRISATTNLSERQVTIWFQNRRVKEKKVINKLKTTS

Consider `C=CCN1C(=O)[C@]2(CCC(=O)OC(C)(C)C)N=C(c3ccc(OCCCO)cc3)O[C@@H]2c2ccccc21`, for which the z-score in [1] is -1.11; in [2], -1.32 (inactive); in assay [3], -3.44 (inactive); in assay [5], 0.314 (inactive); in assay [6] it was 0.853 (inactive); in [7] it was 0.93 (inactive). For the same compound, the z-score is 0.685 (inactive) in assay [8]; -6.48 in assay [9]; -1.34 in assay [12]; -2.63 (inactive) in assay [13]; -0.646 (inactive) in assay [14]; -0.541 (inactive) in [15]. Also, the composite z-score in [4] is -0.292 (inactive); in assay [10], -0.0387; in assay [11] it was 0.0041 (inactive); in the assay on XIP peptide (Xip251-270), 0.464.

In the case of `O=C1C[C@]2(c3ccc([N+](=O)[O-])cc3)C(=O)N(C3CC3)c3cc(CO)ccc3[C@H]2N1CC12CC3CC(CC(C3)C1)C2`, the z-score in assay [1] is -0.742; in assay [2], 0.359 (inactive); in assay [3], -0.118 (inactive); in assay [5], 0.677 (inactive); in assay [6], 0.866 (inactive); in [7], -0.292 (inactive). For the same compound, the z-score in assay [8] was -0.616 (inactive); in assay [9], 0.0683; in [12], -1.38; in assay [13], -0.902 (inactive); in assay [14], -0.0994 (inactive); in [15], -0.497 (inactive). In addition, the composite z-score is -3.84 (inactive) in assay [4], -0.158 in assay [10], 0.196 (inactive) in [11] and 0.463 in the assay with XIP peptide (Xip251-270).

For `CCCCCCCCCC(O)C1C=CC2C(=O)N(c3ccccc3)C(=O)C2N1Nc1cc(OC)c(OC)c(OC)c1` (centres undefined), the z-score in assay [1] was -2.66; in assay [2], 0.953 (inactive); in assay [3], -4.42 (inactive); in [5], 0.711 (inactive); in assay [6] it was 0.27 (inactive); in assay [7], -1.57 (inactive). Also, the z-score in [8] is -1.75 (inactive); in assay [9], -4.03; in [12] it was -0.412; in assay [13], -2.06 (inactive); in assay [14], 0.297 (inactive); in assay [15] it was 0.0284 (inactive). Further, the composite z-score in assay [4] was -0.474 (inactive); in assay [10] it was 0.176; in assay [11] it was -0.26 (inactive); in the assay on XIP peptide (Xip251-270) it was 0.206.

With `CCCC[C@@H]1C[C@H]1[C@@H](NC(=O)c1cccs1)c1ccccc1C(F)(F)F`, the z-score in assay [1] is -0.119; in assay [2], 0.866 (inactive); in assay [3] it was -0.186 (inactive); in [5], 0.591 (inactive); in assay [6], 0.742 (inactive); in assay [7], -0.561 (inactive). Further, the z-score in [8] is -0.469 (inactive); in assay [9], 0.276; in assay [12], -1.27; in [13], 0.322 (inactive); in assay [14], -0.0139 (inactive); in assay [15] it was 0.364 (inactive). Moreover, the composite z-score in [4] is -0.271 (inactive); in [10], 0.99; in assay [11] it was 0.269 (inactive); with XIP peptide (Xip251-270) it was 0.305.

For the compound `C=CC[C@H](OC(=O)Nc1ccc(SC)cc1)c1ccc(O)c2ccccc12`, the z-score in [1] was -1.26; in assay [2] it was -16.6 (active); in assay [3] it was -6.71 (inactive); in assay [5] it was 1.44 (inactive); in [6], -20.3 (active); in assay [7] it was -0.146 (inactive). Further, the z-score in [8] is -0.772 (inactive); in assay [9] it was -5.02; in [12] it was -0.922; in [13], -1.35 (inactive); in [14] it was -0.0114 (inactive); in assay [15], 0.142 (inactive). The composite z-score in assay [4] is -6.87 (inactive); in assay [10], 0.104; in assay [11], 1.07 (inactive); in the assay with XIP peptide (Xip251-270), 0.728.

In the case of `C=C(COC)C(=O)CC[C@@H](OC(C)=O)c1cccc(OCCO)c1`, the z-score in assay [1] is -0.434; in assay [2], 0.823 (inactive); in assay [3], -0.0743 (inactive); in [5], -0.329 (inactive); in [6], 1.17 (inactive); in [7] it was 0.858 (inactive). For the same compound, the z-score is 0.503 (inactive) in assay [8]; -0.929 in [9]; -0.988 in [12]; -3.69 (inactive) in assay [13]; 0.367 (inactive) in assay [14]; -0.113 (inactive) in [15]. In addition, the composite z-score in assay [4] was 0.0704 (inactive); in [10], -0.263; in assay [11], 0.309 (inactive); in the assay with XIP peptide (Xip251-270), -0.0276.

Regarding `C=CCNC(=O)[C@@H]1[C@H]2C(=O)O[C@H](c3ccccc3)[C@H](c3ccccc3)N2[C@H](c2ccccc2OCCO)[C@@]12C(=O)Nc1ccc(C#CCC(C(=O)OC)C(=O)OC)cc12`, the z-score in assay [1] was -0.679; in assay [2] it was 1.59 (inactive); in assay [3], -8.99 (active); in assay [5], 2.19 (inactive); in assay [6], 1.86 (inactive); in assay [7], 0.108 (inactive). Also, the z-score in assay [8] was -0.263 (inactive); in [9] it was -7.28; in [12], -2.1; in assay [13], -3.02 (inactive); in assay [14], 0.0648 (inactive); in [15], -0.246 (inactive). Further, the composite z-score was -25.5 (active) in assay [4], -0.0062 in [10], 1.56 (inactive) in assay [11] and 0.343 in the assay with XIP peptide (Xip251-270).

In the case of `CO[C@H]1O[C@H](CO)[C@@H](OC(=O)Nc2ccc3c(c2)OCO3)[C@H](OC(=O)Nc2ccc3c(c2)OCO3)[C@@H]1OC(=O)Nc1ccc2c(c1)OCO2`, the z-score in [1] is -0.907; in assay [2] it was 1.44 (inactive); in [3], -0.309 (inactive); in assay [5] it was 1.05 (inactive); in assay [6] it was 1.81 (inactive); in assay [7], 1.01 (inactive). The z-score in assay [8] was -0.147 (inactive); in assay [9] it was -0.472; in assay [12], -2.31; in assay [13], -4.7 (inactive); in [14], -0.187 (inactive); in assay [15] it was -0.119 (inactive). Besides, the composite z-score in [4] was -0.732 (inactive); in [10], 0.374; in assay [11], 1.12 (inactive); in the assay on XIP peptide (Xip251-270), 0.904.

Turning to `C=CCNC(=O)[C@@H]1[C@H]2C(=O)O[C@H](c3ccccc3)[C@H](c3ccccc3)N2[C@H](c2ccc(OCCO)cc2)[C@@]12C(=O)N(C(=O)OCCOC)c1ccc(C#Cc3ccc(OC)cc3)cc12`, the z-score in assay [1] was -0.0068; in assay [2], 1.21 (inactive); in assay [3] it was 0.279 (inactive); in assay [5] it was 2.08 (inactive); in [6], 2.57 (inactive); in assay [7], -0.709 (inactive). Besides, the z-score in assay [8] is -0.73 (inactive); in [9], 0.725; in assay [12], -2.07; in assay [13], -0.573 (inactive); in assay [14] it was 0.0644 (inactive); in [15], 0.22 (inactive). Further, the composite z-score in assay [4] was -0.0464 (inactive); in assay [10] it was 0.102; in [11] it was 0.448 (inactive); in the assay with XIP peptide (Xip251-270), 0.589.

The record behind these values is PubChem BioAssay.
